Several values for one entry are separate records, joined by “and”; a condition that tells them apart may be missing. Equal values may be shown once. Where a name gives a salt, the structure may show the parent alone.
Key:
Assay in all cases: cell viability relative to vehicle control; higher = less cytotoxic
Settings in all cases: 10 µM
K562 = test system: K562
Summary of the method: (§1)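 After removal of identity-inconsistent compounds, the Selleck bioactive, kinase and epigenetic probe libraries were screened on CRISPR-edited mutant clones and isogenic wild-type clones of four leukaemia lines. Plates were 384-well, each well holding 2000 cells in 50 µL medium and receiving a single 10 µM acoustically dispensed dose. CellTiter-Glo luminescence was read 48 h later, after the supernatant was taken off. Genedata Screener was used to express viability as percent of the on-plate vehicle control.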

MARIMO = test system: MARIMO
Summary of the method: as §1

MOLM14 = test system: MOLM14
Summary of the method: as §1

OCI-AML2 = test system: OCI-AML2
Summary of the method: as §1

Row | SMILES | cell viability (K562; SRSF2 genotype: SRSF2 P95H/wt) | cell viability (K562; SRSF2 genotype: SRSF2 wt/wt) | cell viability (MARIMO; SRSF2 genotype: SRSF2 P95H/wt) | cell viability (MARIMO; SRSF2 genotype: SRSF2 wt/wt) | cell viability (MOLM14; SRSF2 genotype: SRSF2 P95H/wt) | cell viability (MOLM14; SRSF2 genotype: SRSF2 wt/wt) | cell viability (OCI-AML2; SRSF2 genotype: P95H/wt) | cell viability (OCI-AML2; SRSF2 genotype: wt/wt)
1 | Cc1ccc(-n2sc(=O)n(Cc3ccc(F)cc3)c2=O)cc1 | 78.6% and 73.5% | 78% | 67.2% | 72.6% | 47.6% | 61.8% | 50.6% | 50.9%
2 | C=C1C[C@@]23CC[C@H]4[C@@](C)(CCC[C@@]4(C)C(=O)O[C@@H]4O[C@H](CO)[C@@H](O)[C@H](O)[C@H]4O)[C@@H]2CC[C@]1(O[C@@H]1O[C@H](CO)[C@@H](O)[C@H](O)[C@H]1O[C@@H]1O[C@H](CO)[C@@H](O)[C@H](O)[C@H]1O)C3 [Stevioside] | 113% and 107% | 113% | 111% | 97.4% | 112% | 112% | 108% | 106%
3 | CC(C)Nc1cc(-c2c[nH]c(C(=O)N[C@H](CO)c3cccc(Cl)c3)c2)c(Cl)cn1 | 73.3% and 90.4% | 81.5% | 37.9% | 40% | 48.8% | 34.9% | 41.8% | 37.6%
4 | Cc1nn(C)c2c1C(c1ccc(C(F)(F)F)cc1)C(C#N)=C(N)O2 (stereo not drawn) | 101% and 106% | 111% | 99.5% | 95% | 103% | 102% | 112% | 121%
5 | Cc1cc(C)n(C)n1 [1,3,5-Trimethylpyrazole] | 110% and 105% | 115% | 113% | 109% | 97.9% | 110% | 104% | 104%
6 | O=C(O)c1cccnc1 [Niacin (Nicotinic acid)] | 108% and 98.1% | 109% | 99.3% | 111% | 103% | 101% | 74% | 78.7%
7 | CCCCCCCCCCCC1=C(O)C(=O)C=C(O)C1=O [Embelin] | 91.7% and 88.2% | 85.5% | 90.3% | 98.8% | 90.9% | 91.9% | 89.3% | 94.6%
8 | COC(=O)CCC(=O)CN [Methyl Aminolevulinate Hydrochloride] | 94.6% and 91.5% | 99% | 92.2% | 94.4% | 95% | 97.2% | 93.9% | 102%
9 | Cc1[nH]cnc1CN1CCc2c(c3ccccc3n2C)C1=O [Alosetron Hydrochloride] | 93.1% and 95.7% | 88.6% | 93.7% | 102% | 93.2% | 100% | 91.6% | 101%
10 | CCN(CC)CCNC(=O)c1c(C)[nH]c(/C=C2\C(=O)Nc3ccc(F)cc32)c1C [Sunitinib Malate] | 17.8% and 22.7% | 12.7% | 18.5% | 19.4% | 0.31% | 0.38% | 0.42% | 1.47%
11 | Cc1nc(-c2cccnc2)sc1C(=O)Nc1ccccc1-c1cn2c(CN3CCOCC3)csc2n1 | 97.4% and 94.2% | 88.3% | 107% | 116% | 102% | 103% | 95.3% | 102%
12 | CC(C)(C)c1cnc(CSc2cnc(NC(=O)C3CCNCC3)s2)o1 | 24.3% and 35.5% | 27.3% | 9.12% | 4.42% | 3.75% | 0.63% | 4.54% | 18.1%
13 | O=c1[nH]c(=O)n([C@H]2C[C@H](O)[C@@H](CO)O2)cc1/C=C/Br [Brivudine] | 97.4% and 92% | 103% | 101% | 102% | 95.6% | 105% | 99.8% | 107%
14 | Oc1ccc(Cc2nc3c(Cc4ccccc4)nc(-c4ccc(O)cc4)cn3c2O)cc1 [Coelenterazine] | 96.7% and 92.9% | 101% | 94.9% | 93.5% | 86.2% | 97% | 98.8% | 98%
15 | N#CC(=Cc1cn(-c2ccccc2)c2ccccc12)C(=O)O | 111% and 90.4% | 93.5% | 86.3% | 94.5% | 89.2% | 97.2% | 91% | 95.4%
16 | N#CC(c1ccc(Cl)cc1)c1c(Cl)cc(-n2ncc(=O)[nH]c2=O)cc1Cl (stereo not drawn) [Diclazuril] | 101% and 88.5% | 85.2% | 83.8% | 94.7% | 84.4% | 86.3% | 91.3% | 80.8%
17 | COc1cc(C(=O)O)ccc1NC(=O)[C@@H]1N[C@@H](CC(C)(C)C)[C@](C#N)(c2ccc(Cl)cc2F)[C@H]1c1cccc(Cl)c1F [Idasanutlin (RG-7388)] | 96.7% and 98.2% | 86.3% | 116% | 131% | 86.5% | 102% | 102% | 118%
18 | CC(C)(C)c1cc(C(C)(C)C)c(NC(=O)c2c[nH]c3ccccc3c2=O)cc1O [Ivacaftor (VX-770)] | 79.4% and 75.5% | 76.1% | 101% | 111% | 85.7% | 87.5% | 91.7% | 86%
19 | O=C(Nc1c[nH]nc1-c1nc2ccc(CN3CCOCC3)cc2[nH]1)NC1CC1 | 26.9% and 28.6% | 15.8% | 6.33% | 2.59% | 1.54% | 0.83% | 2.98% | 15.3%
20 | Cc1nn(C)c(COc2ccc(N3CCN(S(=O)(=O)N(C)C)CC3)cc2)c1-c1cccc2c(CCCOc3cccc4ccccc34)c(C(=O)O)n(CCN3CCOCC3)c12 | 93.7% and 106% | 99.8% | 101% | 107% | 98.3% | 101% | 103% | 103%
21 | Cc1cn(-c2cc(NC(=O)c3ccc(C)c(Nc4nccc(-c5cnccn5)n4)c3)cc(C(F)(F)F)c2)cn1 [Radotinib] | 22.3% and 38.7% | 22.1% | 107% | 111% | 104% | 100% | 103% | 104%

From the supplement of paper PMC10981050
